This note sets out measurements from article doi:10.1101/2024.03.05.583629.

The target in this assay is pT7_6His-AlfaTag-HOXD13 (human, UniProt P35453 263-343). Briefly: PADIT-seq. The settings on record: dsDNA, one strand shown.
Chain of pT7_6His-AlfaTag-HOXD13 (P35453 263-343): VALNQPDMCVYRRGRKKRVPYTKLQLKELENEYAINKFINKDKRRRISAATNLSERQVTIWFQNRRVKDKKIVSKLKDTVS
Sequence “CTCGAGGATATCAAGATCTGGCCTCGGCGTTTTACCTGGAACCTCTAGCTAGCCGACTCACTATAGGGATAATCGCCCTGAGCAAAGACC” registered a binding signal of -0.352 ± 0.118 log2FC.
Then “CTCGAGGATATCAAGATCTGGCCTCGGCTCTCTAAAAGGAACCTCTAGCTAGCCGACTCACTATAGGGATAATCGCCCTGAGCAAAGACC”, with 0.412 ± 0.105 log2FC; and “CTCGAGGATATCAAGATCTGGCCTCGGCCAAATAAAAGGAACCTCTAGCTAGCCGACTCACTATAGGGATAATCGCCCTGAGCAAAGACC”, with 2.65 ± 0.0828 log2FC.
Then “CTCGAGGATATCAAGATCTGGCCTCGGCGTTTTATTCGGAACCTCTAGCTAGCCGACTCACTATAGGGATAATCGCCCTGAGCAAAGACC”, with 1.73 ± 0.0989 log2FC.
Sequence “CTCGAGGATATCAAGATCTGGCCTCGGCCTTTTACTGGGAACCTCTAGCTAGCCGACTCACTATAGGGATAATCGCCCTGAGCAAAGACC” displayed a binding signal of 2.53 ± 0.0719 log2FC.
The result for “CTCGAGGATATCAAGATCTGGCCTCGGCCAGTTAAAAGGAACCTCTAGCTAGCCGACTCACTATAGGGATAATCGCCCTGAGCAAAGACC” reads 2 ± 0.0881 log2FC; that for “CTCGAGGATATCAAGATCTGGCCTCGGCCTGATAAAAGGAACCTCTAGCTAGCCGACTCACTATAGGGATAATCGCCCTGAGCAAAGACC”, 1.73 ± 0.0914 log2FC.
Then “CTCGAGGATATCAAGATCTGGCCTCGGCGACCTAAAAGGAACCTCTAGCTAGCCGACTCACTATAGGGATAATCGCCCTGAGCAAAGACC”, with -0.787 ± 0.0956 log2FC; and “CTCGAGGATATCAAGATCTGGCCTCGGCGTTTTAGAGGGAACCTCTAGCTAGCCGACTCACTATAGGGATAATCGCCCTGAGCAAAGACC”, with 1.24 ± 0.114 log2FC; and “CTCGAGGATATCAAGATCTGGCCTCGGCCCGATAAAAGGAACCTCTAGCTAGCCGACTCACTATAGGGATAATCGCCCTGAGCAAAGACC”, with 1.27 ± 0.0909 log2FC.
